Experimental data reported in PubChem BioAssay (NCATS).
Records with an inconclusive call do not appear. Activity calls are given as the source filed them. Calls follow the shape of the dose curve; as a rule, active = well fitted curve in the direction sought with a large enough effect; inconclusive = small, poorly fitted or top-dose-only effect, or another doubt; inactive = no such curve, though single readings can be large; an effect the other way counts as inactive or inconclusive.

Assays:
[1] = Primary qHTS for inhibitors of nuclear receptor binding SET domain protein 2 (NSD2) in an RCH-ACV wild type WT cells (2C) (AID 1645877); also: nearly all actives have a fitted effect of over 70% in size; also: potency is read from the fitted curve at half-maximal effect; as to activity change, negative = cell killing: % is scaled to controls: 0 for no effect and ±100 for the full control effect
[2] = biological target: Glutathione peroxidase 1 (Homo sapiens) (UniProt P07203); test: Primary qHTS Assay for Inhibitors of Recombinant Selenoprotein Glutathione Peroxidase 1 (GPX1) (AID 1845191); also: nearly all actives have a fitted effect of over 65% in size; as to activity, negative = inhibition: % is scaled to controls: 0 for no effect and ±100 for the full control effect
How it was run: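 GR-coupled readout: NADPH consumption tracked by fluorescence, ex 340/em 450 nm, at t=0 and after 15 min at RT. Final mix 10 nM GPX1, 1 mM GSH, 0.5 mM CHP, 0.5 mM NADPH, 100 nM GR, 0.01% BSA, following 30 min enzyme–compound preincubation.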

[3] = biological target: Phospholipid hydroperoxide glutathione peroxidase GPX4 (Homo sapiens) (UniProt P36969); test: Primary qHTS Assay for Inhibitors of Recombinant Selenoprotein Glutathione Peroxidase 4 (GPX4) (AID 1845192); also: nearly all actives have a fitted effect of over 65% in size; as to activity change, negative = inhibition: series mostly up to about 50 µM; % is scaled to controls: 0 for no effect and ±100 for the full control effect
How it was run: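 Steps: GPX4 plus compound, 30 min RT; add GR/GSH/NADPH master mix; start with cumene hydroperoxide; read 340/450 nm fluorescence at 0 and 15 min. Finals were 200 nM GPX4, 1 mM GSH, 0.5 mM CHP, 0.5 mM NADPH, 100 nM GR.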

[4] = biological target: Luciferin 4-monooxygenase (Photinus pyralis) (UniProt P08659); test: Primary firefly luciferase (FLuc) qHTS assay for identification of artifact compounds. (AID 1845220); also: nearly all actives have a fitted effect of over 60% in size;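 as to activity change, negative = inhibition: series mostly up to about 54 µM; plate controls were DMSO vehicle for no effect and no enzyme for full effect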
How it was run: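 Titrated compounds were incubated 15 min at RT, protected from light, with luciferin and ATP at 10 uM; reaction started with 10 nM FLuc, luminescence imaged at 5 min, and concentration-response fitted by Hill equation.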

[5] = Primary fluorescence-based thiol-reactive (MSTI) qHTS assay for identification of artifact compounds. (AID 1845221); also: nearly all actives have a fitted effect of over 65% in size; also: potency is read from the fitted curve at half-maximal effect;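 as to activity change, negative = thiol reactive: series mostly up to about 54 µM; thiol-reactive compounds lower the probe fluorescence signal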
How it was run: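 First, 4 uM MSTI in 2% DMSO/PBS pH 7.4 was dispensed; next, compounds were added; then plates sat 1 h at room temperature without light. Finally, emission at 598 nm was recorded.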

[6] = tested on: Nanoluciferase (engineered Oplophorus gracilirostris luciferase); test: Primary Nanoluciferase (NLuc) qHTS assay for identification of artifact compounds. (AID 1845222);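 also: NLuc secreted into diluted conditioned medium of S16 cells; series mostly up to about 54 µM; 0% = DMSO and -100% = no enzyme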
How it was run: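 qHTS format, against NLuc in S16 cell-conditioned medium. Nano-Glo substrate 1:100 was added after 15 min at room temperature. Luminescence was taken after a further 5 min.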

[7] = Primary redox qHTS assay for identification of artifact compounds. (AID 1845223);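 also: 0% = DMSO and 100% = reference compound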
How it was run: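 Redox-cycling detection via DTT (250 uM final) oxidation coupled to Amplex Red (25 uM)/HRP (250 mU/mL) in HBSS. 15 min preincubation plus 30 min after DTT, room temperature. Ex/Em 525/598 nm; 4-parameter Hill fit against DMSO and 10 uM DA3003.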

Phospholipid hydroperoxide glutathione peroxidase GPX4 (Homo sapiens), sequence (P36969 whole entry, looked up): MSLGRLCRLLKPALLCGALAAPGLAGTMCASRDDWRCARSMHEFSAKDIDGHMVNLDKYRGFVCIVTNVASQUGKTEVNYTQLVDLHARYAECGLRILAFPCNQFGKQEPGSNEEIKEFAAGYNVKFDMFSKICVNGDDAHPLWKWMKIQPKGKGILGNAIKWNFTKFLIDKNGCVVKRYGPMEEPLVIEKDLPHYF
Glutathione peroxidase 1 (Homo sapiens), sequence (P07203 whole entry, looked up): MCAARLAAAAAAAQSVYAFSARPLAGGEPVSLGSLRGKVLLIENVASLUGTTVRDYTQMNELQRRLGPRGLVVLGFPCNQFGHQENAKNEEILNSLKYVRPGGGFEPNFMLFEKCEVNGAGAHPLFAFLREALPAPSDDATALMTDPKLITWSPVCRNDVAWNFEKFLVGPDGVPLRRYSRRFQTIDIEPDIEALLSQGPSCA

C=CC(=O)N1CCN(C(=O)CNc2cc(I)c(Cl)cc2O)CC1
active: Potency [1] 5.15 µM | Potency [5] 8.44 µM
inactive: Potency [2] | Potency [3] | Potency [4] | Potency [6] | Potency [7]

C[S+](CC[C@H](N)C(=O)[O-])C[C@H]1O[C@@H](n2cnc3c(N)ncnc32)[C@H](O)[C@@H]1O (stereo partly specified)
inactive: Potency [1] | Potency [2] | Potency [3] | Potency [4] | Potency [5] | Potency [6] | Potency [7]

CC1COC2(OC3CC4C5CC(O[C@@H]6O[C@H](C)[C@@H](O[C@@H]7O[C@@H](C)[C@H](O)[C@@H](O)[C@H]7O)[C@H](O)[C@H]6O)C6CC(O)CCC6(C)C5CCC4(C)C3C2C)C(O)C1 (stereo partly specified)
inactive: Potency [1] | Potency [2] | Potency [3] | Potency [4] | Potency [5] | Potency [6] | Potency [7]

CC1(C)CC(=O)C2=C(C1)NC(=S)NC2c1cccc(O)c1 (stereo unspecified)
inactive: Potency [2] | Potency [3] | Potency [4] | Potency [5] | Potency [6] | Potency [7]
active: Potency [1] 0.817 µM

CC(=O)O[C@H]1C[C@@](O)(C(C)C)C2[C@@H](OC(=O)c3ccc(O)cc3)C[C@@]3(C)O[C@H]3C[C@]21C (stereo partly specified)
inactive: Potency [1] | Potency [2] | Potency [3] | Potency [4] | Potency [5] | Potency [6] | Potency [7]

CC(=O)O[C@@H]1c2c(C)coc2C(=O)[C@@]23O[C@@H]2CC[C@H](C)[C@@]13C
inactive: Potency [1] | Potency [2] | Potency [3] | Potency [4] | Potency [5] | Potency [6] | Potency [7]

C[C@@H]1CC[C@@]2(OC1)O[C@H]1C[C@H]3[C@@H]4CC=C5C[C@@H](O)CC[C@]5(C)[C@H]4CC[C@]3(C)[C@H]1[C@@H]2C
inactive: Potency [1] | Potency [2] | Potency [3] | Potency [4] | Potency [5] | Potency [6] | Potency [7]

COc1cc(O)c2c(c1)C1=C[C@H](O)[C@@H](O)C[C@]1(C)OC2=O
inactive: Potency [1] | Potency [2] | Potency [3] | Potency [4] | Potency [5] | Potency [6] | Potency [7]

CO[C@H]1C[C@@H]2CC[C@@H](C)[C@@](O)(O2)C(=O)C(=O)N2CCCC[C@H]2C(=O)O[C@H]([C@H](C)C[C@@H]2CC[C@@H](OP(C)(C)=O)[C@H](OC)C2)CC(=O)[C@H](C)/C=C(\C)[C@@H](O)[C@@H](OC)C(=O)[C@H](C)C[C@H](C)/C=C/C=C/C=C/1C
active: Potency [1] 0.0468 µM
inactive: Potency [2] | Potency [3] | Potency [4] | Potency [5] | Potency [6] | Potency [7]

C/C(=C\CC[C@@H](C)[C@H]1CC(O)[C@@]2(C)C3CC[C@H]4C(C)(C)[C@@H](OC5OCC(O)C(O)C5OC5OC(CO)C(O)C(O)C5O)CC[C@@]45C[C@@]35CC(O)[C@]12C)C(=O)O (stereo partly specified)
inactive: Potency [1] | Potency [2] | Potency [3] | Potency [4] | Potency [5] | Potency [6] | Potency [7]

C[C@@H]1O[C@@H](O[C@H]2[C@H](O)[C@@H](O[C@@H]3O[C@H](CO)[C@@H](O)[C@H](O[C@@H]4O[C@H](CO)[C@@H](O)[C@H](O)[C@H]4O)[C@H]3O)[C@H](O[C@H]3CC[C@@]4(C)C(=CC[C@@H]5C4CC[C@@]4(C)C5C[C@@H]5OC6(CC[C@@](C)(CO[C@@H]7O[C@H](CO)[C@@H](O)[C@H](O)[C@H]7O)O6)[C@@H](C)[C@@H]54)C3)O[C@@H]2CO)[C@H](O)[C@H](O)[C@H]1O (stereo partly specified)
inactive: activity change, negative = cell killing [1] -26.3% [at 9.23 µM] | activity, negative = inhibition [2] -7.69% [at 9.52 µM] | activity change, negative = inhibition [3] -8.14% [at 9.73 µM] | activity change, negative = inhibition [4] -3.7% [at 11.6 µM] | activity change, negative = thiol reactive [5] 201% [at 11.5 µM] | activity, negative = inhibition [6] -0.894% [at 11.6 µM] | redox activity (% of DA3003) [7] 7.08% [at 11.5 µM]

C[C@H](NC(c1cccc2[nH]c(=O)c(=O)[nH]c12)P(=O)(O)O)c1ccc(Br)cc1 (stereo partly specified)
inactive: Potency [1] | Potency [2] | Potency [3] | Potency [4] | Potency [5] | Potency [6] | Potency [7]

C=C(C(=O)OC)C1C(O)CC2(C)C(O)CCC(=O)C2C1O (stereo unspecified)
inactive: Potency [1] | Potency [2] | Potency [3] | Potency [4] | Potency [5] | Potency [6] | Potency [7]

O=C1C=CC2OC(c3ccccc3)C(O)C2O1 (stereo unspecified)
active: Potency [1] 4.59 µM | Potency [5] 23.8 µM
inactive: Potency [2] | Potency [3] | Potency [4] | Potency [6] | Potency [7]

CC1(C)C2CC=C(COC3OC(COC4OCC(O)(CO)C4O)C(O)C(O)C3O)C1C2 (stereo unspecified)
inactive: Potency [1] | Potency [2] | Potency [3] | Potency [4] | Potency [5] | Potency [6] | Potency [7]

CC(C)CCC(=O)CC1c2ccccc2C(=O)N1c1ccc2ccc(Cl)nc2n1 (stereo unspecified)
inactive: Potency [1] | Potency [2] | Potency [3] | Potency [4] | Potency [5] | Potency [6] | Potency [7]

Cc1cccc(Oc2cnc(=O)[nH]c2)c1
inactive: Potency [1] | Potency [2] | Potency [3] | Potency [4] | Potency [5] | Potency [6] | Potency [7]

COC(=O)N(C)c1c(N)nc(-c2nn(Cc3ccccc3F)c3ncccc23)nc1N
inactive: Potency [1] | Potency [2] | Potency [3] | Potency [4] | Potency [5] | Potency [6] | Potency [7]
